Laboratory results as given in PubChem BioAssay (Tox21).
Inconclusive results are not listed. The source made the active and inactive calls. Unless noted, calls follow the shape of the dose curve; as a rule, active = well fitted curve in the direction sought with a large enough effect in the repeat runs; inconclusive = weak or mixed curves; inactive = no such curve, though single readings can be large; an effect the other way counts as inactive or inconclusive.

How the values were obtained:
[1] = qHTS assay for small molecule agonists of the p53 signaling pathway (AID 651631; calls by dose curve; also: nearly all actives have a fitted effect of over 15% in size)
In short: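 Agonist mode screen using a stably integrated beta-lactamase gene under p53 response elements in HCT-116 cells. Compound exposure lasts 16 h at 37 °C; fluorescence intensity is measured following 2 h FRET substrate loading.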

[2] = qHTS assay for small molecules that induce genotoxicity in human embryonic kidney cells expressing luciferase-tagged ATAD5 (AID 651632); also: nearly all actives have a fitted effect of over 15% in size
In short: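 ATAD5-luc HEK293T, 2,000 cells/well; cpd or DMSO pin-transferred; 16 hr, 37C/5% CO2; Amplite 30 min RT; luminescence.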

[3] = qHTS assay for small molecule agonists of the p53 signaling pathway - cell viability (AID 651633; calls by dose curve;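 also: p53RE-bla HCT reporter cells with a stable beta-lactamase p53 reporter; series mostly up to about 83 µM; nearly all actives have a fitted effect of over 30% in size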)
In short: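 p53RE-bla cells, seeded at 4,000 per well and rested 5 h at 37 C/5% CO2, received compounds in DMSO for 16 h at 37 C. CellTiter-Glo was then added, and luminescence was read after 30 min at room temperature to gauge cytotoxicity.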

[4] = qHTS assay for small molecules that induce genotoxicity in human embryonic kidney cells expressing luciferase-tagged ATAD5 - cell viability (AID 651634; calls by dose curve; also: nearly all actives have a fitted effect of over 25% in size)
In short: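 Fluorescence from CellTiter-Fluor, reporting protease activity within live cells, served as the viability read-out. HEK293T cells carrying luciferase-tagged ATAD5 had been treated with compound for 15.5 hr at 37C.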

[5] = qHTS assay for small molecule disruptors of the mitochondrial membrane potential (AID 720635); also: potency is read from the fitted curve at half-maximal effect
In short: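 HepG2 cells (2,000/well) attached overnight at 37C, then took compound for 1 hr at 37C, 5% CO2. Mito-MPS dye was added for 30 min; fluorescence was read at 490/535 nm (monomers) and 540/590 nm (aggregates).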

[6] = qHTS assay to test for compound auto fluorescence at 590 nm (red) in HepG2 cells (AID 720674)
In short: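 Rose Bengal sodium served as the red fluorophore standard. HepG2 monolayers (overnight attachment, MEM with 10% FBS) were exposed to test compounds for 1 hr at 37 C and read at Ex 540/Em 590 nm.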

[7] = qHTS assay to test for compound auto fluorescence at 535 nm (green) in HepG2 cells (AID 720675)
[8] = qHTS assay to test for compound auto fluorescence at 460 nm (blue) in HEK293 cells (AID 720678)
In short: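 Auto fluorescence in the blue band was quantified as triamterene equivalency. HEK293 cells were seeded at 2,000/well, dosed after a 4-5 hr attachment, and kept overnight at 37C before the 405/460 nm reading.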

[9] = qHTS assay to test for compound auto fluorescence at 535 nm (green) in HEK293 cells (AID 720680)
[10] = qHTS assay to test for compound auto fluorescence at 460 nm (blue) in HEK293 cell free culture (AID 720681)
In short: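 Test compounds were pinned into cell-free culture medium (DMEM with 10% FBS) and fluorescence was read directly at Ex/Em 405/460 nm. Signals were expressed as fluorescence equivalents of triamterene, with DMSO vehicle as control.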

[11] = qHTS assay to test for compound auto fluorescence at 535 nm (green) in HEK293 cell free culture (AID 720682)
In short: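 No cells present: wells hold DMEM supplemented with 10% FBS, into which compound or vehicle is pinned. Green emission is then recorded (485 nm excitation, 535 nm emission) and scaled to fluorescein.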

[12] = qHTS assay to test for compound auto fluorescence at 590 nm (red) in HEK293 cell free culture (AID 720683)
In short: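 Tox21 10K library compounds were pinned into cell-free DMEM with 10% FBS and fluorescence was read at excitation 540 nm. Activity is expressed as Rose Bengal sodium equivalency.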

[13] = qHTS assay to test for compound auto fluorescence at 590 nm (red) in HepG2 cell free culture (AID 720684)
In short: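 Red fluorescence (540 nm excitation, 590 nm emission) was measured after compound transfer into cell-free MEM supplemented with 10% FBS. Values are equivalencies against Rose Bengal sodium.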

[14] = qHTS assay to test for compound auto fluorescence at 460 nm (blue) in HepG2 cell free culture (AID 720685)
In short: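 Compound (23 nL) or DMSO pinned into cell-free MEM with 10% FBS; blue fluorescence read at 405/460 nm excitation/emission, expressed as auto-fluorescence equivalency to triamterene.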

[15] = qHTS assay to test for compound auto fluorescence at 460 nm (blue) in HepG2 cells (AID 720687)
In short: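 Cells (2,000/well in MEM with 10% FBS) attached overnight at 37 C, then were exposed to compound or DMSO for 1 hr at 37 C, 5% CO2. Fluorescence read at Ex/Em 405/460 nm, expressed as triamterene-equivalent signal.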

[16] = target: Glucocorticoid receptor (Homo sapiens) (UniProt P04150); assay: qHTS assay to identify small molecule agonists of the glucocorticoid receptor (GR) signaling pathway (AID 720691; active = well fitted activation curve with a large enough effect in the signal ratio in the repeat runs, not every such curve was filed as active; the % refers to the signal ratio)
Sequence of Glucocorticoid receptor (Homo sapiens) (P04150 whole entry, looked up): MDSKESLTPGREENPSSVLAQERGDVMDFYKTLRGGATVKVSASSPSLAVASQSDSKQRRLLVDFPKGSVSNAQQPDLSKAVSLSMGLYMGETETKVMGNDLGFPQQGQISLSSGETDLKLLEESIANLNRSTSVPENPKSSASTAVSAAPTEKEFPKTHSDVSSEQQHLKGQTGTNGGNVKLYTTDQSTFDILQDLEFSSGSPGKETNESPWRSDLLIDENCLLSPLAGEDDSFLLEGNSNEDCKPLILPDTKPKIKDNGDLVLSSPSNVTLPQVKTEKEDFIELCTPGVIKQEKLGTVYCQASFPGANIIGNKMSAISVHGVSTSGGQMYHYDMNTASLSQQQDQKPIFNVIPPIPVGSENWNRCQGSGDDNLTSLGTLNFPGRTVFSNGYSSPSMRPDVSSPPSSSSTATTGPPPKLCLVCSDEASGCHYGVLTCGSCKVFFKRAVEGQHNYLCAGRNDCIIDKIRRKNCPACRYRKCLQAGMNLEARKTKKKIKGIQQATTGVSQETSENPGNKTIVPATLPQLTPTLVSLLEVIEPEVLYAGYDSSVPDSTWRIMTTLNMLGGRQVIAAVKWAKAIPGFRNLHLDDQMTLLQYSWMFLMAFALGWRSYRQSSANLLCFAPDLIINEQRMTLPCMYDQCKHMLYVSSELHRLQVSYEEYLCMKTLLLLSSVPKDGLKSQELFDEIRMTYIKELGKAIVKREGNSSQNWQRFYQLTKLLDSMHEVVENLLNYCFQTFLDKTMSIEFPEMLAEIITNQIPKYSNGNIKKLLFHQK
In short: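 Fluorescence intensity from LiveBLAzer B/G FRET substrate (2 h, room temperature) reports beta-lactamase expression driven by the glucocorticoid response element in GR-bla HeLa cells after 18 h compound exposure at 37 C.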

[17] = target: Glucocorticoid receptor (Homo sapiens) (UniProt P04150); assay: qHTS assay to identify small molecule antagonists of the glucocorticoid receptor (GR) signaling pathway (AID 720692; active = well fitted inhibition curve with a large enough effect in the signal ratio in the repeat runs, not every such curve was filed as active; the % refers to the signal ratio)
In short: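 HeLa GR-bla cells; cmpd + dex 5 nM final, 18 h 37 C; LiveBLAzer B/G FRET substrate 2 h RT; fluorescence intensity read. Antagonist mode, qHTS.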

[18] = qHTS assay for small molecule disruptors of the mitochondrial membrane potential - cell viability (AID 720634; calls by dose curve;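 also: human HepG2 liver cancer cells; series mostly up to about 83 µM; nearly all actives have a fitted effect of over 20% in size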)
In short: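 Cells: HepG2, 2,000/well, attached overnight. Compound 1 hr, 37 C/5% CO2. +m-MPI dye, +CellTiter-Glo 30 min RT. Readout: luminescence (ATP).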

[19] = qHTS assay to test for compound auto fluorescence at 590 nm (red) in HEK293 cells (AID 720679)
In short: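 Autofluorescence equivalency to Rose Bengal sodium, 540/590nm, in HEK293 cells exposed overnight to 23 nL compound per well.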

[20] = qHTS assay to test for compound auto fluorescence at 535 nm (green) in HepG2 cell free culture (AID 720686)
% is scaled to controls: 0 for no effect and ±100 for the full control effect.

Oc1ccccc1Cc1ccccc1O
inactive: outcome [1] | outcome [2] | outcome [3] | Potency [4] | outcome [6] | outcome [7] | outcome [8] | outcome [9] | outcome [10] | outcome [11] | outcome [12] | outcome [13] | outcome [14] | outcome [15] | Potency [16] | outcome [17]
active: Potency [5] 7.7 µM

SCCSCCS
inactive: outcome [1] | outcome [2] | outcome [3] | Potency [4] | outcome [18] | outcome [6] | outcome [7] | outcome [8] | outcome [19] | outcome [9] | outcome [10] | outcome [11] | outcome [12] | outcome [13] | outcome [14] | outcome [15] | Potency [16]

C=C(C)C(=O)OC1CC(C)CC(C)(C)C1 (configuration not stated)
inactive: outcome [1] | outcome [2] | outcome [3] | Potency [4] | outcome [18] | outcome [6] | outcome [7] | outcome [8] | outcome [19] | outcome [9] | outcome [10] | outcome [11] | outcome [12] | outcome [13] | outcome [14] | outcome [15] | Potency [16] | outcome [17]

Cc1cccc(C(=O)O)c1[N+](=O)[O-]
inactive: outcome [1] | outcome [2] | outcome [3] | Potency [4] | outcome [18] | outcome [6] | outcome [7] | outcome [9] | outcome [10] | outcome [11] | outcome [12] | outcome [13] | outcome [20] | outcome [15]

C=CC(C)(O)CC/C=C(\C)CC (configuration not stated)
inactive: outcome [1] | outcome [2] | outcome [3] | Potency [4] | outcome [18] | outcome [6] | outcome [7] | outcome [8] | outcome [9] | outcome [10] | outcome [11] | outcome [12] | outcome [13] | outcome [20] | outcome [15] | Potency [16] | outcome [17]

CCC1COC(=O)O1 (configuration not stated)
inactive: outcome [1] | outcome [2] | outcome [3] | Potency [4] | outcome [18] | outcome [6] | outcome [7] | outcome [8] | outcome [19] | outcome [10] | outcome [11] | outcome [12] | outcome [13] | outcome [14] | outcome [20] | outcome [15] | Potency [16]

O=C1CC[C@H](C(=O)N2CCCCC2)N1
inactive: outcome [1] | outcome [2] | outcome [3] | outcome [18] | Potency [5] | outcome [6] | outcome [8] | outcome [19] | outcome [9] | outcome [10] | outcome [11] | outcome [12] | outcome [13] | outcome [14] | outcome [20] | outcome [15] | Potency [16] | outcome [17]

CCC(=O)OCCC(C)CCC=C(C)C (configuration not stated)
inactive: outcome [1] | outcome [2] | outcome [3] | Potency [4] | outcome [18] | outcome [6] | outcome [7] | outcome [8] | outcome [19] | outcome [10] | outcome [11] | outcome [12] | outcome [13] | outcome [14] | outcome [20] | outcome [15]

CC(C)C(=O)c1ccccc1
inactive: outcome [1] | outcome [2] | outcome [3] | Potency [4] | outcome [6] | outcome [7] | outcome [8] | outcome [19] | outcome [10] | outcome [11] | outcome [12] | outcome [13] | outcome [14] | outcome [20] | outcome [15]

O=C(Oc1ccccc1C(=O)O)c1ccccc1O
inactive: outcome [1] | outcome [2] | outcome [3] | Potency [4] | outcome [18] | outcome [6] | outcome [8] | outcome [19] | outcome [9] | outcome [10] | outcome [11] | outcome [12] | outcome [13] | outcome [14] | outcome [20] | outcome [15]

CCCCCCCCCCCCCCCCI
inactive: outcome [1] | outcome [2] | outcome [3] | outcome [18] | Potency [5] | fluorescence, relative to Rose Bengal [6] 0.0421% [at 18.6 µM] | fluorescence, % of triamterene [8] 0.0613% [at 18.6 µM] | fluorescence, % of fluorescent control [19] 0.21% [at 18.6 µM] | fluorescence, % of fluorescein [9] 0.0243% [at 18.6 µM] | fluorescence, % of fluorescent control [10] -0.0222% [at 18.6 µM] | activity change [11] -0.0077% [at 18.6 µM] | fluorescence, % of fluorescent control [12] 0.0155% [at 18.6 µM] | fluorescence, % of Rose Bengal [13] -0.0349% [at 18.6 µM] | fluorescence, % of fluorescent control [14] -0.142% [at 18.6 µM] | fluorescence, % of fluorescein control [20] 0.0097% [at 18.6 µM] | fluorescence, % of fluorescent control [15] 0.151% [at 18.6 µM]

Nc1ccc(S(=O)(=O)Nc2ccccn2)cc1
inactive: outcome [1] | outcome [2] | outcome [3] | Potency [4] | outcome [18] | fluorescence, relative to Rose Bengal [6] 0.667% [at 18.6 µM] | fluorescence, % of fluorescein control [7] -0.201% [at 18.6 µM] | fluorescence, % of triamterene [8] -0.296% [at 18.6 µM] | fluorescence, % of fluorescent control [10] -0.0806% [at 18.6 µM] | activity change [11] 0.0547% [at 18.6 µM] | fluorescence, % of fluorescent control [12] 0.101% [at 18.6 µM] | fluorescence, % of Rose Bengal [13] 0.012% [at 18.6 µM] | fluorescence, % of fluorescent control [14] -0.12% [at 18.6 µM] | fluorescence, % of fluorescein control [20] -0.0379% [at 18.6 µM] | fluorescence, % of fluorescent control [15] 0.149% [at 18.6 µM] | Potency [16] | outcome [17]

Cc1ccc2c(c1)c1c3n2CCNC3CCC1 (configuration not stated)
inactive: outcome [1] | outcome [2] | outcome [3] | Potency [4] | outcome [18] | outcome [6] | outcome [7] | outcome [19] | outcome [10] | outcome [11] | outcome [12] | outcome [13] | outcome [20] | outcome [15] | Potency [16] | outcome [17]

CC(=O)c1ccc2c(c1)CCCC2
inactive: outcome [1] | outcome [2] | outcome [3] | Potency [4] | outcome [18] | outcome [6] | outcome [7] | outcome [19] | outcome [9] | outcome [10] | outcome [11] | outcome [12] | outcome [13] | outcome [14] | outcome [20] | outcome [15] | Potency [16] | outcome [17]

CN(C)CCOCCN(C)CCO
inactive: outcome [1] | outcome [2] | outcome [3] | Potency [4] | outcome [6] | outcome [7] | outcome [19] | outcome [9] | outcome [10] | outcome [11] | outcome [12] | outcome [13] | outcome [14] | outcome [20] | outcome [15] | Potency [16] | outcome [17]

FC(F)(F)c1ccc(Cl)cc1Cl
inactive: outcome [1] | outcome [2] | outcome [3] | Potency [4] | outcome [18] | outcome [6] | outcome [7] | outcome [8] | outcome [19] | outcome [9] | outcome [10] | outcome [11] | outcome [12] | outcome [13] | outcome [14] | outcome [15] | Potency [16] | outcome [17]
